An excerpt weighted towards active compounds, which were near 4.7% of everything screened.
tim10-1 inh = inhibits growth of tim10-1 mutant yeast | S. cerevisiae tim10-1 ts strain growth, BacTiter-Glo, 24 h | inhibition, % at 20 µM | hit rate 2.2% among 330,000;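 active = inhibition of at least 40%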;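 note: mutant grown at 25 °C; 0% = DMSO wells with yeast and 100% = wells holding no yeast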
TIM10 inh = growth inhibitors of TIM10 yeast strain; hit rate 1.4% among 330,000; inhibition, % at 10 µM; S. cerevisiae TIM10 strain growth, BacTiter-Glo luminescence, 24 h;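 active = inhibition of 40% or more at the single tested concentration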;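 note: wild-type TIM10 isogenic control strain grown at permissive 25 °C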
Calb FLC = affects C. albicans growth with fluconazole; C. albicans CaCi-2 (fluconazole-resistant clinical isolate) + fluconazole, Alamar Blue growth, 48 h; hit rate 0.57% among 300,000; growth inhibition, % (no concentration beside the values); AID 1979;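 active = growth inhibition above about 58% in most replicates, limit read from the data, passing the limit was not always enough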;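 note: all wells also contain fluconazole at 8 µg/ml as a sub-toxic cotreatment; 0% = median of DMSO wells and 100% = median of geldanamycin control wells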
PfHsp90 yeast 2 = reduces growth (ATP signal) of yeast expressing P. falciparum Hsp90; S. cerevisiae expressing PfHsp90, BacTiter-Glo ATP, 48 h; yeast lacking PDR1 and PDR3 efflux regulators; inhibition, % at 9.4 µM; hit rate 0.32% among 310,000; AID 504621;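 active = every replicate shows inhibition above about 80%, whatever the replicate mean, limit read from the data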;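 note: 0% = DMSO neutral controls and 100% = 20 µM radicicol positive controls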
SKKanGAS inh = SKKanGAS growth inhibition; S. pyogenes SKKanGAS, kanamycin growth, BacTiter-Glo, 6 h; inhibition, % at 7.5 µM; hit rate 1.3% among 300,000; AID 1662;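 active = mean replicate score, as percent of positive control median, at least 50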;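 note: strain carries kanamycin resistance gene driven by streptokinase promoter and grows in 40 µg/ml kanamycin; loss of luminescence reflects streptokinase promoter inhibition or plain growth inhibition; 0% = median of DMSO wells and 100% = positive control at its reference dose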
tim23-1 inh = inhibits growth of tim23-1 mutant yeast. hit rate 1.3% among 330,000. inhibition, % at 20 µM. S. cerevisiae tim23-1 growth, BacTiter-Glo luminescence, 24 h. AID 463212;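 active = growth inhibition of the mutant yeast at or above 50%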;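 note: temperature-sensitive mutant grown at 25 °C; plate controls were DMSO-treated mutant yeast for no effect and medium wells lacking yeast for full effect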
tim10-1 conf = tim10-1 yeast growth inhibition, confirmed. shares compounds with tim10-1 inh. S. cerevisiae tim10-1 ts strain growth, BacTiter-Glo, 24 h. inhibition, % at 20 µM. hit rate 56% among 7,400. AID 463213;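 active = inhibition of yeast growth at or above a set limit in either of two repeat tests at 20 µM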;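 note: tim10-1 mutant grown at permissive 25 °C to find synthetic lethal compounds; 0% = DMSO yeast wells and 100% = medium wells without yeast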
tim10 confirm = TIM10 yeast growth inhibition, confirmed; shares compounds with TIM10 inh; S. cerevisiae tim10 strain growth, BacTiter-Glo luminescence, 24 h; inhibition, % at 10 µM; hit rate 63% among 4,600;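 active = inhibition of yeast growth at or above a set limit in either of two replicates at 10 µM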;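 note: this counterscreen used the strain with wild-type TIM10; 0% = yeast with DMSO and 100% = medium wells lacking yeast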
tim23-1 confirm = tim23-1 yeast growth inhibition, confirmed. shares compounds with tim23-1 inh. S. cerevisiae tim23-1 growth, BacTiter-Glo luminescence, 24 h. inhibition, % at 20 µM. hit rate 83% among 4,400. AID 463218;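 active = inhibition above about 39% in either of two replicate wells at 20 µM, limit read from the data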;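 note: temperature-sensitive tim23-1 mutant grown at 25 °C; 0% = DMSO wells with yeast and 100% = medium wells without yeast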
The depositor's hits bear a star.

Screening CCC(=O)Nc1cccc(-c2csc(-c3ccccc3)n2)c1 returned tim10-1 inh 40*, TIM10 inh 52*, Calb FLC -1, PfHsp90 yeast 2 6, SKKanGAS inh 5, tim23-1 inh 55*, tim10-1 conf 35*, tim10 confirm -5 and tim23-1 confirm 60*.
`O=C(c1ccccc1)C(O)c1ccccc1` (stereo not given) gave tim10-1 inh 12, TIM10 inh 6, PfHsp90 yeast 2 5 and tim23-1 inh 8.
`O=C(CSCc1ccc(Br)cc1)N1CCCC1` gave tim10-1 inh -1, TIM10 inh -3, Calb FLC -4, PfHsp90 yeast 2 35, SKKanGAS inh 7 and tim23-1 inh 12.
`CCC(CC)N1CCN(S(=O)(=O)c2ccc(OC)cc2)CC1` gave tim10-1 inh 9, TIM10 inh -10, Calb FLC -6, PfHsp90 yeast 2 -8, SKKanGAS inh 4 and tim23-1 inh 7.
For Cn1c(CNC(=O)CCNC(=O)c2cccc(Cl)c2)cc(=O)n(C)c1=O the results were tim10-1 inh 2, TIM10 inh 1, PfHsp90 yeast 2 -29, SKKanGAS inh -1 and tim23-1 inh -6.
`CCCC(=O)Nc1ccc(NC(=S)NC(=O)c2ccccc2[N+](=O)[O-])cc1` gave tim10-1 inh -14, TIM10 inh 10, Calb FLC -6, PfHsp90 yeast 2 8, SKKanGAS inh -2 and tim23-1 inh 14.
`COc1ccc(-c2cccc(NS(=O)(=O)c3cc([N+](=O)[O-])c(C)c([N+](=O)[O-])c3)c2)nn1` gave tim10-1 inh 17, TIM10 inh 9, Calb FLC 56, PfHsp90 yeast 2 -8, SKKanGAS inh 16 and tim23-1 inh 29.
`Cc1ccc2c(c1)c1ccc3c(c1n2C)C(=O)C=CC3=O` gave tim10-1 inh 63*, TIM10 inh 63*, PfHsp90 yeast 2 inconclusive, tim23-1 inh 73*, tim10-1 conf 56*, tim10 confirm 94* and tim23-1 confirm 42*.
CC1CCN(C(=O)c2ccc3c(c2)NC(=O)/C(=C/c2ccccc2)S3)CC1 was read as tim10-1 inh 42*, TIM10 inh -7, Calb FLC -1, PfHsp90 yeast 2 -17, SKKanGAS inh 76*, tim23-1 inh 50*, tim10-1 conf 1 and tim23-1 confirm 47*.
For Cc1ccc(/C(N)=N/OC(=O)c2cccc(F)c2)cc1 the results were tim10-1 inh 64*, TIM10 inh 76*, Calb FLC -8, PfHsp90 yeast 2 27, SKKanGAS inh -9, tim23-1 inh 70*, tim10-1 conf 48*, tim10 confirm 79* and tim23-1 confirm 40*.
`N#Cc1cn(-c2cccc(C(F)(F)F)c2)c(=O)[nH]c1=O` gave tim10-1 inh 0, TIM10 inh 4, Calb FLC -9, PfHsp90 yeast 2 15, SKKanGAS inh 4 and tim23-1 inh 8.
CN(c1ccccc1)S(=O)(=O)c1cccc(NC(=O)C2CC(=O)N(Cc3ccccc3)C2)c1 (stereo not given) was read as tim10-1 inh 7, TIM10 inh -6, Calb FLC -4, PfHsp90 yeast 2 18, SKKanGAS inh 3 and tim23-1 inh 22.
For Cc1ccc(NC(=O)COc2ccccc2C=O)cc1Cl the results were tim10-1 inh 43*, TIM10 inh 51*, Calb FLC -1, PfHsp90 yeast 2 18, SKKanGAS inh -1, tim23-1 inh 69*, tim10-1 conf 26, tim10 confirm 51* and tim23-1 confirm 69*.
`Cc1ccc(NC(=O)c2cccc3cccnc23)cc1` gave tim10-1 inh 42*, TIM10 inh 31, Calb FLC -6, PfHsp90 yeast 2 25, SKKanGAS inh 0, tim23-1 inh 65*, tim10-1 conf 41* and tim23-1 confirm 80*.
Screening C[C@@H](C(=O)CC(=O)OC(C)(C)C)[C@@H](O)c1ccccc1 returned tim10-1 inh 1, TIM10 inh -4, Calb FLC -10, PfHsp90 yeast 2 0, SKKanGAS inh -1 and tim23-1 inh 8.
`COc1ccc(CCNC(=O)CCS(=O)(=O)c2ccc3c(c2)oc(=O)n3C)cc1OC` gave tim10-1 inh -9, TIM10 inh -2, Calb FLC 1, PfHsp90 yeast 2 3, SKKanGAS inh 2 and tim23-1 inh 0.
Screening O=C(NC(=S)NC1C2CC3CC(C2)CC1C3)c1ccccc1 (stereo not given) returned tim10-1 inh 48*, TIM10 inh 41*, Calb FLC -7, PfHsp90 yeast 2 -1, SKKanGAS inh inconclusive, tim23-1 inh 54*, tim10-1 conf 39*, tim10 confirm 22 and tim23-1 confirm 67*.
`Cc1noc(C)c1CSCC(=O)N(C)CC(=O)Nc1ccccc1C(F)(F)F` gave tim10-1 inh -5, TIM10 inh 10, PfHsp90 yeast 2 17 and tim23-1 inh 13.
`C(=N/Nc1nc(-c2ccccc2)cc(-c2ccccc2)n1)/c1cccnc1` gave tim10-1 inh 25, TIM10 inh 18, Calb FLC 0, PfHsp90 yeast 2 19, SKKanGAS inh 7 and tim23-1 inh 34.
`Cn1c(C(=O)O)c(S(=O)(=O)c2ccc(Cl)cc2)c2ccccc21` gave tim10-1 inh 12, TIM10 inh 3, Calb FLC -2, PfHsp90 yeast 2 17, SKKanGAS inh 1 and tim23-1 inh 1.
Cc1ccc(SCc2[nH]nc3c2C(c2ccco2)C(C#N)=C(N)O3)cc1 (stereo not given) was read as tim10-1 inh 71*, TIM10 inh 38, Calb FLC -29, PfHsp90 yeast 2 -8, SKKanGAS inh 23, tim23-1 inh 68*, tim10-1 conf 55* and tim23-1 confirm 50*.
For COC(=O)c1cc(C(=O)NCC2CCCCC2)cc([N+](=O)[O-])c1 the results were tim10-1 inh -11, TIM10 inh 8, Calb FLC 4, PfHsp90 yeast 2 -27, SKKanGAS inh 2 and tim23-1 inh 26.
For COC(=O)c1ccc(/C=C2\N=C(SC)SC2=O)cc1 the results were tim10-1 inh 11, TIM10 inh -31, Calb FLC -3, PfHsp90 yeast 2 -4, SKKanGAS inh 3 and tim23-1 inh 34.

High-throughput results deposited in PubChem BioAssay by several laboratories.
